Data: PubChem BioAssay AID602142 (NMMLSC, 2011)
The list shows a part of the results. Values without a mark were called inactive. The rule behind the calls is not given here.

What follows are molecules tested against Lethal factor (Bacillus anthracis) (UniProt P15917) (assay: Bacillus anthracis LF protease inhibitors, confirmation, biochemical, multiplex microsphere, cherry pick 1 (AID 602142)). Conditions: multiplex microsphere protease cleavage assay, at 10 µM, stronger effect = higher value.
Lethal factor (Bacillus anthracis), sequence (P15917 whole entry, looked up): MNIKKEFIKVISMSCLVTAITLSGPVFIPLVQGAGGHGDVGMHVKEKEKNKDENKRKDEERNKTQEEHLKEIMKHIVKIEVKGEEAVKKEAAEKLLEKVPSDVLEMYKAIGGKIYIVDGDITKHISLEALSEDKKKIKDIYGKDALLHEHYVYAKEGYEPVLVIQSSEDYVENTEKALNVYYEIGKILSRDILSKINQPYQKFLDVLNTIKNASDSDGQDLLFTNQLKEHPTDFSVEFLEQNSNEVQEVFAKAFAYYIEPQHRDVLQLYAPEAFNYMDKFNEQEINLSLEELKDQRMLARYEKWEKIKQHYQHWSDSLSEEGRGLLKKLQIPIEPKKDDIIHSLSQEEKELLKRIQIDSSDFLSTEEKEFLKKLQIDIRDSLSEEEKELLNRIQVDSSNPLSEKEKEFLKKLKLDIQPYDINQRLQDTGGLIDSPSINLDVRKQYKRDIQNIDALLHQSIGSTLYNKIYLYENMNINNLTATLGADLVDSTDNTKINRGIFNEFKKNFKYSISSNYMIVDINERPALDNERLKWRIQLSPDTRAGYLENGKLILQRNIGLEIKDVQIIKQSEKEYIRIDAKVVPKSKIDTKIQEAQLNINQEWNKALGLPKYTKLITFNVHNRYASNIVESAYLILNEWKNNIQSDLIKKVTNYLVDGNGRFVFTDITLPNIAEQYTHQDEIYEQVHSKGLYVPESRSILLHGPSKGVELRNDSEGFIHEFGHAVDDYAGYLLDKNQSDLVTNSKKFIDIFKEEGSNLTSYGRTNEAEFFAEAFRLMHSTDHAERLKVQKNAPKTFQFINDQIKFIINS

SMILES	inhibition [%]
COc1ccc(Br)cc1CNCCc1cccc(Cl)c1	3.2
Cc1c(NC(=O)c2cccnc2)c(=O)n(-c2ccccc2)n1C	4.2
Cc1cc(S(=O)(=O)NC2CCCC2)ccc1-n1cnnn1	-3.6
CCOCC(=O)NCc1ccc2c(c1)cc(C)n2C	-1
CCCSc1nc2sc3c(c2c(=O)n1-c1ccc(OC)cc1)CCN(C)C3	4.5
COCCn1nnnc1C(c1cc2ccc(OC)cc2[nH]c1=O)N1CCc2ccccc2C1 (configuration not stated)	-6.3
CCN1CCN(C(C(=O)NC2CCCC2)c2cc3c(cc2[N+](=O)[O-])OCO3)CC1 (configuration not stated)	1.5
OC(c1ccc(Cl)cc1)C(CN1CCOCC1)c1ccccc1 (configuration not stated)	3.2
CC(=O)Nc1ccc(Oc2ccc3c(c2)C(=O)NC3=O)cc1	0.6
O=C(CN1CCCCCC1)Nc1c(Cl)cc(Cl)cc1Cl	2.3
COc1ccccc1C1CCN(C(=S)Nc2ccc(Br)cc2)CC1	1.5
CN1CCN(c2ccc(NC(=O)c3ccccc3)cc2)CC1	4.8
CC1CCc2c(sc3nc4n(c(=O)c23)CCS4)C1 (configuration not stated)	3.6
Clc1ccc(-c2ncc3ccccn23)c(Cl)c1	2.1
O=C(Nc1nnc(CCc2ccccc2)s1)C1CCCO1 (configuration not stated)	2.9
Cc1onc(-c2ccccc2Cl)c1C(=O)NCCn1ccc2ccccc21	4.3
COc1ccccc1-n1c(-c2cc(-c3ccco3)[nH]n2)n[nH]c1=S	2.2
